Measured values from PubChem BioAssay.
Calls of active or inactive are those of the source. Unless noted, how the calls were made is not given here.

How the values were obtained:
[1] = tested on: Wnt5a (protein binding on small-molecule microarray); assay: small molecules binding Wnt5a protein – biophysical, small-molecule microarray, 635/667 nm fluorescence, primary screen (AID 1142); conditions: 635 nm fluorescence, higher = more signal;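 further: fluorescence read at 667 nm with signal to noise per printed feature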
[2] = ATP-based viability of Huh7 replicon cells – cell-based, CellTiter-Glo luminescence, basal, 48 h, cytotoxicity control for HCV replication inhibitor project, primary screen (AID 1143); conditions: higher = more signal, called active from +8 up or from −8 down;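 further: Huh7 hepatoma cells carrying a hepatitis C replication reporter with no stimulus; test concentration not given here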
[3] = Pseudomonas biofilm growth suppression – PAO1 strain, BacTiter-Glo luminescence, LB-PBS, primary screen (AID 1144); conditions: P. aeruginosa PAO1 biofilm, 12 h, higher = more signal
[4] = basal CRE-LacZ reporter activity in PC12 – cell-based, unstimulated, primary screen (AID 1145); conditions: no forskolin, luminescence, 4.5 h, higher = more signal, called active from +8 up or from −8 down
[5] = forskolin-driven CRE-LacZ activity in PC12 – cell-based, CRE-LacZ reporter, forskolin-stimulated, primary screen (AID 1146); conditions: luminescence, 4.5 h, higher = more signal, called active from +8 up or from −8 down;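 further: PC12 cells with 6xCRE LacZ reporter stimulated by forskolin 10 µM; beta-galactosidase reporter signal reflecting CREB driven transcription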
[6] = target: Streptavidin (Streptomyces avidinii) (UniProt P22629); assay: compounds binding control protein streptavidin – biophysical, small-molecule microarray, 635/667 nm fluorescence, artefact control for SMM compound annotation, primary screen (AID 1147); conditions: higher = more signal;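 further: signal reflects streptavidin binding to arrayed compounds as a control protein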
Sequence of Streptavidin (Streptomyces avidinii) (P22629 whole entry, looked up): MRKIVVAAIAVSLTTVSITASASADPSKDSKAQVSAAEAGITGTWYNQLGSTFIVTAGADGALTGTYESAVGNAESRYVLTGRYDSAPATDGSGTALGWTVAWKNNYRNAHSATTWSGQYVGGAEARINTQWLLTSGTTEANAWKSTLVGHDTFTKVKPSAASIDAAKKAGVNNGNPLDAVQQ

[7] = probe aInhba binding on compound microarray – biochemical, small-molecule microarray, 635/667 nm fluorescence, primary screen (AID 1148); conditions: higher = more signal;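 further: score merges 667nm spot fluorescence with signal-to-noise for antibody binding to printed compounds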
Torsin-1A (Homo sapiens) [8] = target: Torsin-1A (Homo sapiens) (UniProt O14656); assay: TOR1A wild-type binding on microarray – cell lysate, small-molecule microarray, lysate, 635/667 nm, primary screen (AID 1149); conditions: COS7 hTOR1A-WT lysate, 635 nm fluorescence, higher = more signal
Sequence of Torsin-1A (Homo sapiens) (O14656 whole entry, looked up): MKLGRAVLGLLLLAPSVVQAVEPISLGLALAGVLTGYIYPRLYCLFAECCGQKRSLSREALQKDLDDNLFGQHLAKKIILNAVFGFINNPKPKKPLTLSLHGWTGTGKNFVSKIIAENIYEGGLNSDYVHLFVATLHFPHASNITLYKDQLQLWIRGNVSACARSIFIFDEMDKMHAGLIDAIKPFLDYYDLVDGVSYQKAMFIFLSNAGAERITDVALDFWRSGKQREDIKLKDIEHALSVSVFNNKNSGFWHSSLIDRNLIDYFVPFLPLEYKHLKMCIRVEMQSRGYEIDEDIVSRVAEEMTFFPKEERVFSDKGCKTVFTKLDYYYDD

Torsin-1A (Homo sapiens) [9] = target: Torsin-1A (Homo sapiens) (UniProt O14656); assay: torsin A mutant lysate binding on microarrays – cell lysate, small-molecule microarray, COS7 lysate, 635/667 nm fluorescence, primary screen (AID 1150); conditions: COS7 hTOR1A mutant lysate, 635 nm fluorescence, higher = more signal;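 further: score pools 667 nm emission and signal to noise measuring lysate protein binding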
[10] = tested on: Sonic hedgehog protein (Shh); assay: Sonic hedgehog microarray binding compounds – biochemical, small-molecule microarray, 635/667 nm fluorescence, primary screen (AID 1151); conditions: 635 nm fluorescence, higher = more signal;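 further: Shh protein binding to compounds spotted on small-molecule microarray slides; score combines spot fluorescence intensity with signal-to-noise across triplicate slides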
[11] = optical density shifts of acrAB sulA E. coli – strain DRC41, OD650, 48 h, E. coli filamentation inducer project, primary screen (AID 1152); conditions: higher = more signal, called active from +8 up or from −8 down;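 further: E. coli MC1000 strain DRC41 lacking acrAB efflux pump and sulA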
[12] = probe aLefty1 binding on compound microarray – biochemical, small-molecule microarray, 635/667 nm fluorescence, primary screen (AID 1153); conditions: higher = more signal;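 further: score merges spot fluorescence with signal-to-noise ratio from the scanned slide images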
[13] = plasmodial surface anion channel blockers, osmotic lysis – cell-based, P. falciparum Indochina, OD700, 1 h, primary screen (AID 1154); conditions: P. falciparum Indochina infected RBC osmotic lysis, higher = more signal, called active from +8 up or from −8 down
[14] = plasmodial surface anion channel blockers, osmotic lysis – cell-based, P. falciparum Indochina, OD700, 2 h, primary screen (AID 1155);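 further: lysis reports solute entry through the parasite surface anion channel PSAC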; conditions: P. falciparum Indochina infected erythrocytes, higher = more signal, called active from +8 up or from −8 down
[15] = changes in parasitized red cell lysis, either direction – P. falciparum Indochina, OD700, 3 h, PSAC antagonist project, primary screen (AID 1156); conditions: P. falciparum-infected erythrocytes, osmotic lysis, higher = more signal, called active from +8 up or from −8 down
[16] = plasmodial surface anion channel blockers, osmotic lysis – cell-based, P. falciparum Indochina, OD700, 18 h, primary screen (AID 1157); conditions: P. falciparum Indochina infected erythrocytes, osmotic lysis OD700, 18 h; higher = more signal, called active from +8 up or from −8 down
[17] = S6 kinase pathway phospho-S6 level changes – cell-based, A549, cytoblot, luminescence, serum-stimulated, primary screen (AID 1158); conditions: 5 h, higher = more signal;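 further: serum-stimulated A549 lung adenocarcinoma cells; signal is phosphorylated S6 detected by cytoblot immunostaining with HRP secondary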
[18] = target: NADPH oxidase 2 (Homo sapiens) (UniProt P04839); assay: compounds shifting NOX2 Amplex Red fluorescence – cell-based, HEK293-NOX2, PMA-stimulated, NOX inhibitor project, primary screen (AID 1159); conditions: 45 min, higher = more signal, called active from +8 up or from −8 down; further: test concentration not given here
Sequence of NADPH oxidase 2 (Homo sapiens) (P04839 whole entry, looked up): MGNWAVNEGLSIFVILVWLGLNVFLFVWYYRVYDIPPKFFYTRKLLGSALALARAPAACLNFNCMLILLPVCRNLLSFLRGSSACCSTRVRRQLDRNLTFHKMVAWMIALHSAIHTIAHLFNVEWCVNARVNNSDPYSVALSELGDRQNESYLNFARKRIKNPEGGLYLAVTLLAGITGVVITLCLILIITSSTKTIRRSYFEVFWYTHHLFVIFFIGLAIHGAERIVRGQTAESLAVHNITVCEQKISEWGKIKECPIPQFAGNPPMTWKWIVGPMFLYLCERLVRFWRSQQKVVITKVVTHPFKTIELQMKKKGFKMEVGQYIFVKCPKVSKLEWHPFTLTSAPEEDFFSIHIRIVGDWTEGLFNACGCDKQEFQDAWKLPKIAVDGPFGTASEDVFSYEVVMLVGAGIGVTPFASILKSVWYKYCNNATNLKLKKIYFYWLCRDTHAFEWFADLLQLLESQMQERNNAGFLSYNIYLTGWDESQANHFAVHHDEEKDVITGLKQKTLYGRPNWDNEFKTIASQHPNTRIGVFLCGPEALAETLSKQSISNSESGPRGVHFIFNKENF

[19] = target: NADPH oxidase 4 (Homo sapiens) (UniProt Q9NPH5); assay: compounds shifting NOX4 Amplex Red fluorescence – cell-based, HEK293-NOX4, tetracycline-induced, NOX inhibitor project, primary screen (AID 1160); conditions: HEK293-NOX4, Amplex Red H2O2 fluorescence, 45 min; higher = more signal, called active from +8 up or from −8 down
Sequence of NADPH oxidase 4 (Homo sapiens) (Q9NPH5 whole entry, looked up): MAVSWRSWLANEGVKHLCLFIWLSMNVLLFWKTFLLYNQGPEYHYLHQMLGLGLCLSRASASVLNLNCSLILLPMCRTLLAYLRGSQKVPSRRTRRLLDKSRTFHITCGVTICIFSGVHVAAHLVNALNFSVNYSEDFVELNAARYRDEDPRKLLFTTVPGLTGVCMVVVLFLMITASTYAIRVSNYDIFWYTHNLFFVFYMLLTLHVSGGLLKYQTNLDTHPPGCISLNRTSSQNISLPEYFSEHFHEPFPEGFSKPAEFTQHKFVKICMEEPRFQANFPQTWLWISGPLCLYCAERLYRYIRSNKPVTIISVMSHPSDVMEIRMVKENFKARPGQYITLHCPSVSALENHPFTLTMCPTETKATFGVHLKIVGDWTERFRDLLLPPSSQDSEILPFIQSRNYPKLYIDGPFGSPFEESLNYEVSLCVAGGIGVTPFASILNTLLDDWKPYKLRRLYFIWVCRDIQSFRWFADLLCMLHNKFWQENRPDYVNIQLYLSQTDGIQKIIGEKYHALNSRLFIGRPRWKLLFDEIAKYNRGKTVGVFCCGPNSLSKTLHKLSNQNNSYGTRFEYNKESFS

[20] = target: NADPH oxidase 5 (Homo sapiens) (UniProt Q96PH1); assay: compounds shifting NOX5 Amplex Red fluorescence – cell-based, HEK293-NOX5, NOX inhibitor project, primary screen (AID 1161); conditions: HEK293-NOX5, ionomycin, 45 min, higher = more signal
Sequence of NADPH oxidase 5 (Homo sapiens) (Q96PH1 whole entry, looked up): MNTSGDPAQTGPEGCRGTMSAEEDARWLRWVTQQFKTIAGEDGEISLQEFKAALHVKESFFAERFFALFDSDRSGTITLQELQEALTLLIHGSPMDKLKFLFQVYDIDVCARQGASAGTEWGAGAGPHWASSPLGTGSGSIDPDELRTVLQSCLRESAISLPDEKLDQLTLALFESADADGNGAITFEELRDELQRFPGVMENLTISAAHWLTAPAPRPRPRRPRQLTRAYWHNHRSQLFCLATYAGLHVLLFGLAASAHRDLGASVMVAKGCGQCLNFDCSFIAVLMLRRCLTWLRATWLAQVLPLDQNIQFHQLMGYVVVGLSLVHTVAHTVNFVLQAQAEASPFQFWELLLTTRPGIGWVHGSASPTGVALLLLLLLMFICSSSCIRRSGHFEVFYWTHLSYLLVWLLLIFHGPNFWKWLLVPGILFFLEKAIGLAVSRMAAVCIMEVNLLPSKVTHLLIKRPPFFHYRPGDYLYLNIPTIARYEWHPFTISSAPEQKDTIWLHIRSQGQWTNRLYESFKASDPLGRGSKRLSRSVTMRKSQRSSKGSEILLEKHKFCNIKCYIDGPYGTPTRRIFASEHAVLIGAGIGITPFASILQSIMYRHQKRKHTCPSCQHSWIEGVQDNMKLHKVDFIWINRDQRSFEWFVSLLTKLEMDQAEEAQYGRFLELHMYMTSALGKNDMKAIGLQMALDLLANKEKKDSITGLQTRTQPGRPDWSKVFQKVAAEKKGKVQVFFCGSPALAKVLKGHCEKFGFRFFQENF

Row | Structure (SMILES) | composite z-score [1] | z-score [2] | z-score [3] | z-score [4] | z-score [5] | composite z-score [6] | composite z-score [7] | composite z-score (Torsin-1A (Homo sapiens) [8]) | composite z-score (Torsin-1A (Homo sapiens) [9]) | composite z-score [10] | z-score [11] | composite z-score [12] | z-score [13] | z-score [14] | z-score [15] | z-score [16] | z-score [17] | z-score [18] | z-score [19] | z-score [20]
1 | CCOC(=O)C[C@H]1[C@H](OC(=O)Cc2ccc3c(c2)OCO3)[C@@H](NC(=O)c2ccccc2)c2cc(OCCCO)ccc2N1C(=O)c1ccc2ccccc2n1 | -0.112 | -0.629 (inactive) | 0.581 (inactive) | 11 (active) | -0.981 (inactive) | 0.965 | -0.0418 | 0.0426 | 1.19 | 0.844 | 2.15 (inactive) | 0.031 | 6.69 (inactive) | -0.0918 (inactive) | -1.04 (inactive) | -1.23 (inactive) | 0.873 | -0.357 (inactive) | 1.16 (inactive) | 0.27
2 | C=CCNC(=O)[C@H]1[C@@H]2C(=O)O[C@@H](c3ccccc3)[C@@H](c3ccccc3)N2[C@@H](c2ccc(OCCO)cc2)[C@]12C(=O)N(C(=O)OCCOC)c1ccc(C#CC3=CCCCC3)cc12 | -0.0184 | -4.77 (inactive) | 1.09 (inactive) | -0.0647 (inactive) | -0.638 (inactive) | 0.716 | 0.18 | 0.689 | 0.868 | 1.32 | 1.1 (inactive) | 0.213 | 2.13 (inactive) | 1.76 (inactive) | 0.178 (inactive) | 0.948 (inactive) | 0.632 | 1.99 (inactive) | 0.421 (inactive) | 2.48
3 | C=CCOC(=O)[C@@H]1[C@H]2C(=O)O[C@H](c3ccccc3)[C@H](c3ccccc3)N2[C@H](c2ccc(OCCOC(=O)[C@@H]3C[C@@H]4C(=O)N[C@@H](CCCCNC(C)=O)C(=O)N4[C@@H]3c3ccc(O)cc3)cc2)[C@@]12C(=O)Nc1ccc(I)cc12 | 0.681 | -0.0705 (inactive) | -0.128 (inactive) | -0.805 (inactive) | -1.32 (inactive) | -0.0068 | 0.591 | 0.928 | 0.27 | 1.81 | 0.158 (inactive) | 0.998 | 0.978 (inactive) | 1.08 (inactive) | 1.45 (inactive) | 0.718 (inactive) | -0.581 | 1.42 (inactive) | 1.35 (inactive) | 0.716
4 | CCCCCCCCCCC(O)C1C=CC2C(=O)NC(=O)C2N1Nc1ccccn1 (stereo not given) | -0.41 | -3.4 (inactive) | -1.27 (inactive) | 3.3 (inactive) | 0.383 (inactive) | 0.606 | -0.0087 | -1.17 | -0.213 | -0.478 | -8.86 (active) | 0.0312 | 19.9 (active) | 6.41 (inactive) | -0.0795 (inactive) | 2.71 (inactive) | -1.18 | -2.33 (inactive) | -5.71 (inactive) | -0.309
5 | COC(=O)[C@@]1(Cc2ccc(OC)cc2)[C@H]2c3cc(C(=O)N4CCCC4)n(CCc4ccc(O)c(OC)c4)c3C[C@H]2CN1C(=O)c1ccccc1 | 0.0928 | -0.666 (inactive) | -0.414 (inactive) | 2.5 (inactive) | 1.04 (inactive) | 0.199 | 0.12 | 0.168 | 0.774 | -0.909 | -1.82 (inactive) | 0.128 | 2.81 (inactive) | 0.626 (inactive) | 0.394 (inactive) | 0.594 (inactive) | 0.389 | -0.124 (inactive) | -1.39 (inactive) | -2.06
6 | C=CCOC(=O)[C@@H]1[C@H]2C(=O)O[C@H](c3ccccc3)[C@H](c3ccccc3)N2[C@H](c2ccc(OCCOC(=O)[C@H]3C[C@H]4C(=O)N[C@@H](Cc5ccccc5)C(=O)N4[C@H]3c3cccc(OCCO)c3)cc2)[C@@]12C(=O)Nc1ccc(I)cc12 | 0.776 | -0.467 (inactive) | -0.787 (inactive) | 6.98 (inactive) | 11.6 (active) | 0.502 | 0.294 | 0.787 | 0.959 | 2.02 | -0.804 (inactive) | 0.403 | 1.94 (inactive) | 1.79 (inactive) | -1.66 (inactive) | 0.619 (inactive) | 0.652 | 2.21 (inactive) | 0.45 (inactive) | 1.98
7 | CC(=O)NCCCC[C@@H]1NC(=O)[C@@H]2C[C@H](C(=O)NCCCC[N+](C)(C)C)[C@H](c3cccc(OCCO)c3)N2C1=O | 0.198 | -0.283 (inactive) | -0.192 (inactive) | -0.532 (inactive) | -0.441 (inactive) | -0.407 | -0.0471 | 2.44 | 1.83 | 1.89 | -0.832 (inactive) | 0.206 | 1.63 (inactive) | 0.372 (inactive) | -0.122 (inactive) | 0.154 (inactive) | -0.246 | 0.151 (inactive) | -0.0151 (inactive) | 1.29
8 | COCCCNC(=O)[C@]1(Cc2ccccc2CN=[N+]=[N-])N=C(c2ccc(OCCCO)cc2)O[C@@H]1c1ccccc1CN=[N+]=[N-] | 0.471 | -4.04 (inactive) | 1.06 (inactive) | 0.969 (inactive) | -1.02 (inactive) | 1.23 | 0.648 | 0.883 | 0.721 | -0.256 | -0.279 (inactive) | 0.861 | 28.8 (active) | 21.5 (active) | 1.72 (inactive) | 2.09 (inactive) | 0.953 | -0.983 (inactive) | -0.00869 (inactive) | -0.84
